Changes are numbered by the printed parent chain. In all, about 5,800 sequences were measured (“enrichment r”: median about 0.54, highest 2% from about 16 on). The sample holds the highest values, similar sequences and a random draw of the others, so the mix is not that of the screen.
B1: chr4:25747873:25747886:-|3pUTR|ENSG00000091490|msi1_unk|FALSE|overlapping (ssRNA)
RNA: GGGAGUUCUACAGUCCGACGAUCUAGCAGUUAUAAGGCACCUUGAAAUAAAUUGUUUGUGCCUGGAAAUGCAGGGAGGGCAAUAGCUUUGUAAAUUGGUUUACAUUUUUCUCCUUGAAUUUUUCUAGGGUCCUAGUGCUUCCGCAACAGAGGAUUGAGCAUCA
B2: ENSG00000107863:be:win_3601|CDS|ENSG00000107863|bound_else_gene|NA|bound_elsewhere_windowed (ssRNA)
RNA: GGGAGUUCUACAGUCCGACGAUCAAGGGAAUGGCUGAUAUUGAUAUACAAGAUGAUAAAUGGCGAGAUUUGAAUGUGAUAAGCAGUUUACUAAAAUCCUUCUUCAGAAAACUCCCUGAGCCUCUCUUCACAAAUGAUAAAUAUCAACAGAGGAUUGAGCAUCA
B3: chr6:52502144:52502313:-|3pUTR|ENSG00000065308|msi1|total|mutant (ssRNA)
RNA: GGGAGUUCUACAGUCCGACGAUCUCAGCCAUUCACAAGCAUUCAAAACCAAACCAAACAGCAGUUCAUAUACCUGCCUGAGACCGGCUGGUCCUCACCUCCAGAGCCAGCCAGCCCCGUCAGGGGCCAAACUUACUACCUUGACAACAGAGGAUUGAGCAUCA
B4: chr10:119917856:119917957:+|CDS|ENSG00000107651|unk|total|mutant (ssRNA)
RNA: GGGAGUUCUACAGUCCGACGAUCUAAGAAAAUCACUUUGCCAAGUAUUGGUCGAUUUCGUCACUUUACCAAUGAAACUUUGCCCGAUAUUUUAUUUUAUAACAGCCCCACCUACUGUCAGACAAUUGUGGAAAAAGCCGGAAUCAACAGAGGAUUGAGCAUCA
B5: ENSG00000064393:stop:overlap|stop_codon|ENSG00000064393|stop_codon|NA|stop_codon (ssRNA)
RNA: GGGAGUUCUACAGUCCGACGAUCUCUCCCUGGAGAGUGGUUUUCCUGCUUUUCUGCUGCUAGAAAUGUUGCUGUAUGGGAGCUAGUACAAUAGAAAGUGCCCAGUGACUGCAGGCGACCCUUACCGAGGAUUUUAUUCAAGUACAACAGAGGAUUGAGCAUCA
B6: ENSG00000198856:stop:overlap|stop_codon|ENSG00000198856|stop_codon|NA|stop_codon (ssRNA)
RNA: GGGAGUUCUACAGUCCGACGAUCUGAGUUUUUUCAUGGCUAGAGUAUUCAUGAGAAUGAAACUGCCGGGCUAUCUGAUGGGUUAGAGUGCCUUUGAGAAGAAAUCAGUGGAUACUGGAUUUGCUCCUGUCAAUGAAGUUUUAACAACAGAGGAUUGAGCAUCA
B7: chr12:98549999:98550103:+|3pUTR|ENSG00000120802|unk|FALSE|unique (ssRNA)
RNA: GGGAGUUCUACAGUCCGACGAUCUGUUUCCCAUACUGUUUUCAGCCUUUUGUUUAUAAUUAGAAAUUGUGAGAAGCUUCAUUUAGUGUUUAAAAAUGUGGGGAGAUAAAUCAGACUUAACAUGUAUGUAAGAUCAAUUCACUUCAACAGAGGAUUGAGCAUCA
B8: chr12:98549999:98550103:+|3pUTR|ENSG00000120802|unk|total|mutant (ssRNA)
RNA: B7 RNA with U60C, A61C, U83C, A84C
B9: chr2:167954955:167954998:-|3pUTR|ENSG00000198648|msi1_unk|FALSE|overlapping (ssRNA)
RNA: GGGAGUUCUACAGUCCGACGAUCGUUGUAUUUAGAAAUUAAUAUACUUAUAAAAUUAAGAUUUAUUAGCCAAACUUGAAUUCUAGUUUUAAAACUGACUGUGAAUUUUAUUUUUCAUAUAUUUAUGCAUUACACACCUUAGCUCAACAGAGGAUUGAGCAUCA
B10: chr12:104760787:104760888:+|3pUTR|ENSG00000171310|unk|FALSE|unique (ssRNA)
RNA: GGGAGUUCUACAGUCCGACGAUCUUCUUUUCUAAUGGCAUUGAAACUUUAAAAAAAAUGGAUUCAACUGUUUUUGCAGAAUGUAGAAAGUAUUCUGUGUCCUUGGUUAAAGAAAUCCACUUGUGAAGUGUGCCUGGAAAAUGACAACAGAGGAUUGAGCAUCA
B11: chr8:100287602:100287712:-|CDS|ENSG00000034677|unk|total|mutant (ssRNA)
RNA: GGGAGUUCUACAGUCCGACGAUCUGUGUGGAUUGCUUACGACAAUAUUUAAGGACCGAAAUCUCUGAAAGCAGAGUUAAUAUCCGUUGCCCAGAAUGUACUGAACGGUUUAAUCCCCAUGAUAUUCGCUUGAUAUUAAGUGAUCAACAGAGGAUUGAGCAUCA
B12: chr12:909583:909684:+|3pUTR|ENSG00000060237|unk|FALSE|bound_elsewhere (ssRNA)
RNA: GGGAGUUCUACAGUCCGACGAUCUAGCUCUGUCCUUUACUUAUUGAGACACUUUAACUUUUUCCUUUGUAUUUCCAUUGUAUUAGAUAAAUAAAUGUGAAUGUAAAAUUGUAUAAAUUACUGUACUUGAAUACUUCUGUUUCCCAACAGAGGAUUGAGCAUCA
B13: chr8:100287602:100287712:-|CDS|ENSG00000034677|unk|FALSE|unique (ssRNA)
RNA: B11 RNA with C55U, C56A, C83U, C84A
B14: chr1:150220393:150220494:-|3pUTR|ENSG00000143401|msi1_unk|FALSE|overlapping (ssRNA)
RNA: GGGAGUUCUACAGUCCGACGAUCAUUGUAUGUAGAGAAAAAUUUUCAUUGACUCCCAUUGUGGAAUUCCCUAGCAAUUUAUUUAGACUUAAUUUUUUAAAUUCAAGCUUACUGUAUUAGUCAUUUUUAGCCCAUAAUUAAAACCAACAGAGGAUUGAGCAUCA
B15: chr12:104760787:104760888:+|3pUTR|ENSG00000171310|unk|total|mutant (ssRNA)
RNA: B10 RNA with U83C, A84C
B16: chr1:150220393:150220494:-|3pUTR|ENSG00000143401|msi1_unk|total|mutant (ssRNA)
RNA: B14 RNA with U32C, A33C, U71C, A72C, U83C, A84C, U117C, A118C, U127C, A128C

target: MSI1 full-length (mouse, UniProt Q61474 1-362); test: nsRBNS (natural sequence RNA bind-n-seq); RBNS binding buffer (assumed for nsRBNS): 25 mM Tris pH 7.5, 150 mM KCl, 3 mM MgCl2, 0.01% Triton X-100, 500 ug/ml BSA, 20 U/ml SUPERase-In, 4 C; UNK is unkempt and MSI1 is Musashi-1; names of the RNAs are library labels; protein concentration not given here; high values mean tight binding
Sequence (Q61474 whole entry): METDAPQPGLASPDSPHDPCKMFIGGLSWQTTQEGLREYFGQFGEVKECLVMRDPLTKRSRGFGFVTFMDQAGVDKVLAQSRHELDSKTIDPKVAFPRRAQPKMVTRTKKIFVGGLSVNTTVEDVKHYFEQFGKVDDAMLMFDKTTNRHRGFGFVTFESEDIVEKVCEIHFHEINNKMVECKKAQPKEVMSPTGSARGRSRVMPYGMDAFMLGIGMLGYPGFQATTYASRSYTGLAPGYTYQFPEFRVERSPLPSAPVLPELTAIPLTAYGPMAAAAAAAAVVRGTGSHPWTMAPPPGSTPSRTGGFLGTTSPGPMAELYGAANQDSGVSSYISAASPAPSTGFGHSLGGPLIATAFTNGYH

| Binder | binding signal |
| --- | --- |
| B1 | 1.14 enrichment R |
| B2 | 0.64 enrichment R |
| B3 | 0.877 enrichment R |
| B4 | 0.52 enrichment R |
| B5 | 0.605 enrichment R |
| B6 | 16.4 enrichment R |
| B7 | 27.3 enrichment R |
| B8 | 0.426 enrichment R |
| B9 | 9.9 enrichment R |
| B10 | 0.433 enrichment R |
| B11 | 0.307 enrichment R |
| B12 | 13.1 enrichment R |
| B13 | 22.4 enrichment R |
| B14 | 61.8 enrichment R |
| B15 | 0.231 enrichment R |
| B16 | 2.27 enrichment R |

— PMC12136788
